Laboratory results from PubChem BioAssay (EPA / NIEHS).
Several values for one entry are separate records, joined by “and”; a condition that tells them apart may be missing. Equal entries are not always repeated. Records with an inconclusive call do not appear. Activity calls are given as the source filed them. How the source made its calls: active means hit-call score of the fitted dose curve at least 0.9, where 1 is the maximum; inconclusive means response in the unintended direction; inactive means score below 0.9.

system: not listed separately; assay: ArunA_CellTiter_hNP: Viability Assessment in the ArunA Biomedical's Oris Neural Crest (hNC) Cell Migration Assay (AID 2283753)
Method: ArunA_CellTiter_hNP is a cell-based, single-readout assay that uses human H9-derived neuroprogenitor stem cells (hNP1).Measurements were taken 72 hours after chemical dosing in a 96-well plate.ArunA_CellTiter_hNP is an assay component measured from the ArunA_CellTiter_hNP assay. It is designed to make measurements of viability, a form of viability reporter, as detected with fluorescence intensity signals by HCS Fluorescent Imaging technology. Data from the assay component ArunA_CellTiter_hNP was analyzed at the endpoint, ArunA_CellTiter_hNP, in the positive analysis fitting direction relative to DMSO as the negative control and baseline of activity. Using a type of viability reporter, loss-of-signal activity can be used to understand the viability. To generalize the intended target to other relatable targets, this assay endpoint is annotated to the cell cycle intended target family, where the subfamily is cytotoxicity.
To assess the hNP and hNC migration and cell titer endpoints, 60,000 cells per well were plated onto Matrigel in basal growth medium with LIF and bFGF in a 96-well plate format. Plates were incubated for 16 h at 37C followed by a 72 h exposure to chemical in the test medium. For the migration endpoints, cells were seeded and incubated in presence of 'seeding stoppers' to prevent cell migration and growth into the detection zone. At the beginning of chemical exposure, stoppers were removed, and growth medium was replaced with test medium. In the case of the stopper control wells, stoppers remained in place following replacement of growth medium with test medium. […] Cell viability in the detection zone was quantitated using a Flexstation3 microplate reader (ex494 nm/em 517 nm). Corresponding cell titer endpoints were assessed for the hNP and hNC cells using the Promega CellTiter Aqueous One Solution Cell Proliferation Assay (Cat no. G3581; CellTiter 96). Finally, to gain insight into the mechanisms by which cells migrate into the detection zone, Ki-67 expression was quantified for 10 additional chemicals in the hNP and hNC systems. […]

SMILES	AC50	outcome
CCCCCCCCOC(=O)c1cc(O)c(O)c(O)c1	6.65 µM (active) and 541 nM (active)	
O=C(Nc1ccc(Cl)cc1)Nc1ccc(Cl)c(Cl)c1	25.9 µM (active)	
CC(C)(c1cc(Br)c(O)c(Br)c1)c1cc(Br)c(O)c(Br)c1		inactive

system: not listed separately; assay: ArunA_Migration_hNC: ArunA Biomedical's Oris Neural Crest (hNC) Cell Migration Assay (AID 2283755)
Outline: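 Human H9-derived neural crest stem cells, 60,000/well on Matrigel, 16 h at 37C, then 72 h chemical exposure after seeding-stopper removal. Migration into detection zone read as calcein-AM fluorescence (ex494/em517), relative to DMSO.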

SMILES	AC50	outcome
CCCCCCCCOC(=O)c1cc(O)c(O)c(O)c1	120 nM (active) and 452 nM (active)	
O=C(Nc1ccc(Cl)cc1)Nc1ccc(Cl)c(Cl)c1	1.46 µM (active)	
CC(C)(c1cc(Br)c(O)c(Br)c1)c1cc(Br)c(O)c(Br)c1		inactive

biological target: Luciferin 4-monooxygenase (Photinus pyralis) (UniProt P08659); assay: CCTE_Simmons_QuantiLum_inhib_2: CCTE's Firefly Luciferase Inhibition Assay, Simmons Lab (AID 2283767);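 on AC50: potency for inhibitors that lower luciferase luminescence relative to DMSO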
Sequence (P08659 whole entry, looked up): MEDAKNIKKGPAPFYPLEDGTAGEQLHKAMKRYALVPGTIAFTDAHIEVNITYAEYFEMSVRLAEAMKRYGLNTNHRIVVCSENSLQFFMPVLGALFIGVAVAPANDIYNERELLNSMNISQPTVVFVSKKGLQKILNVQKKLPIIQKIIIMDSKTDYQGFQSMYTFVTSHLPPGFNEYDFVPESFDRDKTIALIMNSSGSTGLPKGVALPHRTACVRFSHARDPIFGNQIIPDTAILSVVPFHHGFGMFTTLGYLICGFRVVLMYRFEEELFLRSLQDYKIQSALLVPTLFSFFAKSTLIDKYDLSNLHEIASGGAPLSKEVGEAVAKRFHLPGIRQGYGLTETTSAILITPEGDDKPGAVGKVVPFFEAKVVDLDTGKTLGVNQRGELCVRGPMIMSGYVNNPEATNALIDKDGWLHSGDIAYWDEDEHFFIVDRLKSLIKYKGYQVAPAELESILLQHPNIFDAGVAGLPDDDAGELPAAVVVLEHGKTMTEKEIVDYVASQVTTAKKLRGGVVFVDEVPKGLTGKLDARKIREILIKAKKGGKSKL
Outline: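 Recombinant firefly luciferase (5 ng/well, 200 mM potassium phosphate with 1 mg/ml BSA) was exposed to 8 concentrations from 5 nM to 87.5 uM (final, 0.5% DMSO) for 30 min at 37C in the dark. Loss of luminescence versus DMSO was read after injecting D-luciferin/ATP-analogue reagent.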

SMILES	outcome	AC50
CC(=O)N1CCN(c2ccc(OC[C@H]3CO[C@](Cn4ccnc4)(c4ccc(Cl)cc4Cl)O3)cc2)CC1	inactive	
O=C1CCC(C2CCCCC2)CC1		3.38 µM (active)
CCCCCCCCOC(=O)c1cc(O)c(O)c(O)c1		31.5 µM (active)
COc1cc(C(=O)NC2CCN(C)CC2)ccc1Nc1ncc2c(n1)N(C1CCCC1)CC(F)(F)C(=O)N2C	inactive	
CCCOC(=O)c1cc(O)c(O)c(O)c1	inactive	
Cc1c2ccccc2c(C)c2c1ccc1ccccc12	inactive	
CCN(Cc1cccc(S(=O)(=O)O)c1)c1ccc(C(=C2C=CC(=[N+](CC)Cc3cccc(S(=O)(=O)O)c3)C=C2)c2ccccc2S(=O)(=O)[O-])cc1		15.8 µM (active)
O=C(Nc1ccc(Cl)cc1)Nc1ccc(Cl)c(Cl)c1		15.1 µM (active)
O=C1O[C@H]([C@@H](O)CO)C(O)=C1O	inactive	
NCc1cccc(C2CCN(C(=O)c3ccc(C#Cc4ccccc4F)o3)CC2)c1	inactive	
CC(C)(C)c1csc(-c2cc3cc(OCc4ccccc4CC(=O)O)ccc3o2)n1		10.7 µM (active)
CC(C)(C)c1cc(/C=C2\SC(N)=NC2=O)cc(C(C)(C)C)c1O	inactive	
O=c1c(-c2ccc(O)cc2)coc2cc(O)cc(O)c12		7.86 µM (active)
CN(C[C@@H](CC[N+]12CCC(C3CCCCC3)(CC1)CC2)c1ccc(Cl)c(Cl)c1)C(=O)c1cc(C(F)(F)F)cc(C(F)(F)F)c1	inactive	
C[C@]12CC[C@@H]3c4ccc(O)cc4CC[C@H]3[C@@H]1CC[C@H]2O	inactive	
CN(C)c1ccc(C(=C2C=CC(=[N+](C)C)C=C2)c2ccc(N(C)C)cc2)cc1		3.03 µM (active)
O=C(O)Cc1cc(I)c(Oc2ccc(O)c(I)c2)c(I)c1	inactive	
OC12N=C(c3ccccc3)SC1Cc1cc(Cl)ccc12 (stereo not given)		17.1 µM (active)
CO[C@H]1/C=C/O[C@@]2(C)Oc3c(C)c(O)c4c(O)c(c(/C=N/N5CCN(C)CC5)c(O)c4c3C2=O)NC(=O)/C(C)=C\C=C\[C@H](C)[C@H](O)[C@@H](C)[C@@H](O)[C@@H](C)[C@H](OC(C)=O)[C@@H]1C		22.6 µM (active)
CC/C(=C(/CC)c1ccc(O)cc1)c1ccc(O)cc1	inactive	
CCOC(=O)O[C@H](C)OC(=O)c1ccc2c(c1)cc(C(=O)NC1CCN(C(C)C)CC1)n2Cc1cc(-c2ccc(Cl)s2)on1	inactive	
Oc1ccccc1	inactive	
CC(C)(c1cc(Br)c(O)c(Br)c1)c1cc(Br)c(O)c(Br)c1	inactive	
CCCCCc1ccc(N)cc1	inactive	
